# Assay results published in the antibiotic and cytotoxicity screens of Wong et al. (2023).
# About 3,300 (8.5%) of roughly 39,000 compounds were called active. For the sample, actives were picked, then their nearest neighbours and some compounds at random.
# Test system: HepG2
# Assay: cytotoxicity call (relative viability < 0.9)
# Conditions: 10 µM
row,Structure (SMILES),cytotoxicity call
1,C[C@@H]1CN([C@@H](C)CO)C(=O)c2cc(NC(=O)NC3CCCCC3)ccc2O[C@@H]1CN(C)Cc1ccc(Oc2ccccc2)cc1,active
2,O=C1OCC=C[C@H]2O[C@@]34C=CCN(c5ccc(Cl)cc5)C(=O)[C@H]3N(CCCCCCO)C(=O)[C@@H]4[C@@H]12,inactive
3,O=C(C[C@H]1C=C[C@H](NC(=O)c2cnccn2)[C@H](CO)O1)NCc1ccccc1F,inactive
4,O=C(Nc1ccc(C(F)(F)F)cc1)Nc1cccc(Cl)c1,active
5,COc1ccc(CN(C)C[C@@H]2OCCCC[C@H](C)Oc3ccc(NC(=O)Nc4ccc(OC)cc4)cc3C(=O)N([C@@H](C)CO)C[C@H]2C)cc1,active
6,C[C@H]1CCCCO[C@H](CN(C)S(=O)(=O)c2cccs2)[C@@H](C)CN([C@@H](C)CO)C(=O)c2cc(NS(C)(=O)=O)ccc2O1,inactive
7,C[C@@H]1CCCCO[C@@H](CN(C)Cc2ccc(Cl)c(Cl)c2)[C@H](C)CN([C@@H](C)CO)C(=O)c2cc(NC(=O)NC3CCCCC3)ccc2O1,inactive
8,Cc1ccc(S(=O)(=O)N2C[C@@H](O)COC[C@@H]3O[C@H](CC(=O)NCCCN(C)C)CC[C@H]32)cc1,inactive
9,CN1CCN(C(=O)CC#N)CC1,inactive
10,Cc1noc(C)c1NC(=O)N(C)C[C@H]1OCCCC[C@H](C)Oc2ccc(NC(=O)NC3CCCCC3)cc2C(=O)N([C@@H](C)CO)C[C@@H]1C,inactive
11,CN1CCC[C@H]1CCO,inactive
12,C[C@H]1CCCCO[C@H](CN(C)Cc2ccc3c(c2)OCO3)[C@@H](C)CN([C@@H](C)CO)C(=O)c2cc(NC(=O)Nc3ccccc3)ccc2O1,inactive
13,C[C@@H]1CCCCO[C@@H](CN(C)Cc2ccc(F)cc2)[C@H](C)CN([C@@H](C)CO)C(=O)c2cc(NC(=O)Nc3ccccc3)ccc2O1,inactive
14,COc1ccc(S(=O)(=O)N(C)C[C@H]2Oc3ccc(N(C)C)cc3CC(=O)N([C@H](C)CO)C[C@H]2C)cc1,inactive
15,Cc1ccc(S(=O)(=O)Nc2ccc3c(c2)CC(=O)N([C@H](C)CO)C[C@@H](C)[C@H](CN(C)Cc2ccc(C(F)(F)F)cc2)O3)cc1,inactive
16,O=C(CCN1CCNCC1)N1CCCCC1,inactive
17,Nc1nc(=O)c2ncn(COC(CO)CO)c2[nH]1,inactive
18,Cc1noc(C)c1S(=O)(=O)Nc1ccc2c(c1)CC(=O)N([C@@H](C)CO)C[C@H](C)[C@@H](CN(C)S(=O)(=O)c1ccc(Cl)cc1)O2,inactive
19,COc1ccc(NC(=O)Nc2ccc3c(c2)CC(=O)N([C@@H](C)CO)C[C@H](C)[C@H](CN(C)Cc2ccc(C(F)(F)F)cc2)O3)cc1,active
20,CCCCC[C@@H](C)N,inactive
21,NC(=O)NN=Cc1ccc([N+](=O)[O-])o1,active
22,O=C(C[C@@H]1CC[C@@H]2[C@H](COC[C@@H](O)CN2S(=O)(=O)c2cccc(Cl)c2)O1)NC1Cc2ccccc2C1,inactive
23,C[C@@H]1CCCn2nncc2COCCNC1=O,inactive
24,C[C@H]1CCCCO[C@@H](CN(C)S(=O)(=O)c2ccccc2)[C@@H](C)CN([C@@H](C)CO)C(=O)c2cc(NC(=O)C3CCCCC3)ccc2O1,inactive

row,Structure (SMILES),cytotoxicity call
1,COc1ccc(C#Cc2ccc([C@@H]3[C@@H](CO)N4CCCCN(S(=O)(=O)c5cn(C)cn5)C[C@H]34)cc2)cc1,inactive
2,C[C@@H]1CN([C@H](C)CO)C(=O)c2cccc(NC(=O)Nc3ccc(C(F)(F)F)cc3)c2O[C@@H]1CN(C)S(C)(=O)=O,inactive
3,COc1ccc(S(=O)(=O)N(C)C[C@@H]2OCCCC[C@H](C)Oc3ccc(NS(=O)(=O)c4ccc(Cl)cc4)cc3C(=O)N([C@@H](C)CO)C[C@@H]2C)cc1,active
4,O=C(NCc1cccc(F)c1)[C@@H]1[C@@H](CO)[C@@H]2Cn3c(cccc3=O)[C@H]1N2C(=O)c1cnccn1,inactive
5,C=CCC[C@H](Cc1ccc(F)cc1)C(=O)O[C@@H](CNC(=O)[C@@H](CC=C)CC(=O)N[C@@H](CO)Cc1ccccc1)c1ccccc1,inactive
6,C[C@@H]1CN([C@H](C)CO)C(=O)c2cc(NC(=O)Nc3ccc(C(F)(F)F)cc3)ccc2O[C@@H]1CN(C)C(=O)NC1CCCCC1,active
7,C[C@@H]1CN([C@@H](C)CO)C(=O)c2cccc(NC(=O)Nc3ccccc3)c2O[C@H]1CN(C)Cc1ccc(Cl)c(Cl)c1,active
8,Cc1noc(C)c1NC(=O)Nc1cccc2c1O[C@@H](CN(C)Cc1ccc(C(F)(F)F)cc1)[C@@H](C)CN([C@H](C)CO)C2=O,inactive
9,COCC(=O)N1C[C@@H](C)[C@H](OC)CN(C)C(=O)c2ccc(NC(=O)c3ccc(F)cc3)cc2OC[C@H]1C,inactive
10,COc1ccc(S(=O)(=O)N(C)C[C@@H]2OCc3cnnn3CCCC(=O)N([C@H](C)CO)C[C@H]2C)cc1,inactive
11,Cc1noc(C)c1NC(=O)Nc1cccc2c1O[C@@H](CN(C)S(=O)(=O)c1ccccc1)[C@H](C)CN([C@H](C)CO)C2=O,inactive
12,C[C@@H]1CN([C@@H](C)CO)C(=O)c2cc(NS(=O)(=O)c3ccc(F)cc3)ccc2O[C@@H]1CN(C)S(=O)(=O)c1ccccc1,inactive
13,C[C@@H]1CN([C@@H](C)CO)C(=O)c2cc(NC(=O)CCN3CCOCC3)ccc2O[C@H]1CN(C)C(=O)Nc1ccc2c(c1)OCO2,inactive
14,COc1cccc(NC(=O)N(C)C[C@H]2Oc3ncc(C#Cc4ccncc4)cc3C(=O)N([C@@H](C)CO)C[C@@H]2C)c1,active
15,C[C@@H]1CCCCO[C@@H](CN(C)C(=O)C2CCCCC2)[C@H](C)CN([C@H](C)CO)C(=O)c2cc(NC(=O)c3ccncc3)ccc2O1,inactive
16,C[C@@H]1CN([C@H](C)CO)C(=O)c2cc(NC(=O)Nc3cccc4ccccc34)ccc2O[C@H]1CN(C)Cc1ccc(Oc2ccccc2)cc1,active
17,Cc1nc(CSCc2ccc(Cl)cc2Cl)cs1,inactive
18,Cc1ccc(S(=O)(=O)N(C)C[C@@H]2OCCCC[C@H](C)Oc3ccc(NC(=O)c4ccccc4)cc3C(=O)N([C@H](C)CO)C[C@H]2C)cc1,active
19,CSc1nc(C)cc(OCCO)n1,inactive
20,CCOC(=O)CN(C#N)c1nc(C)cc(C)n1,inactive
21,CN(C)CN1C(=O)c2ccccc2C1=O,inactive
22,Cc1ccccc1S(=O)(=O)N(C)C[C@@H]1Oc2ccc(NC(=O)Nc3cc(Cl)cc(Cl)c3)cc2CC(=O)N([C@@H](C)CO)C[C@@H]1C,inactive
23,COCC(=O)Nc1ccc2c(c1)C(=O)N(C)[C@H]1CC[C@H](CC(=O)N3CCc4ccccc4C3)O[C@H]1CO2,active
